Measurements reported in PubChem BioAssay AID488969 (Vanderbilt High Throughput Screening Facility, 2010).
In all, about 110,000 compounds were measured (“z-score”: median about -0.1, highest 2% from about 2 on). The list comes from a sample in which the highest values are over-represented; it also holds similar structures and randomly drawn compounds. The source made the active and inactive calls.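 The calls were made as follows: active = z-score in the third read window above 3 or below -3; inactive = the rest.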

biological target: Metabotropic glutamate receptor 8 (Rattus norvegicus) (UniProt P70579); experiment: rat mGluR8 modulators via GIRK flux, primary screen, cell-based, thallium flux, HTS (AID 488969); details: HEK293 rat mGluR8, GIRK (G protein-gated inwardly rectifying potassium channel) thallium flux, FluoZin2; at 10 µM; stronger effect = higher value; submaximal glutamate (EC20) added with thallium
Sequence (P70579 whole entry, looked up): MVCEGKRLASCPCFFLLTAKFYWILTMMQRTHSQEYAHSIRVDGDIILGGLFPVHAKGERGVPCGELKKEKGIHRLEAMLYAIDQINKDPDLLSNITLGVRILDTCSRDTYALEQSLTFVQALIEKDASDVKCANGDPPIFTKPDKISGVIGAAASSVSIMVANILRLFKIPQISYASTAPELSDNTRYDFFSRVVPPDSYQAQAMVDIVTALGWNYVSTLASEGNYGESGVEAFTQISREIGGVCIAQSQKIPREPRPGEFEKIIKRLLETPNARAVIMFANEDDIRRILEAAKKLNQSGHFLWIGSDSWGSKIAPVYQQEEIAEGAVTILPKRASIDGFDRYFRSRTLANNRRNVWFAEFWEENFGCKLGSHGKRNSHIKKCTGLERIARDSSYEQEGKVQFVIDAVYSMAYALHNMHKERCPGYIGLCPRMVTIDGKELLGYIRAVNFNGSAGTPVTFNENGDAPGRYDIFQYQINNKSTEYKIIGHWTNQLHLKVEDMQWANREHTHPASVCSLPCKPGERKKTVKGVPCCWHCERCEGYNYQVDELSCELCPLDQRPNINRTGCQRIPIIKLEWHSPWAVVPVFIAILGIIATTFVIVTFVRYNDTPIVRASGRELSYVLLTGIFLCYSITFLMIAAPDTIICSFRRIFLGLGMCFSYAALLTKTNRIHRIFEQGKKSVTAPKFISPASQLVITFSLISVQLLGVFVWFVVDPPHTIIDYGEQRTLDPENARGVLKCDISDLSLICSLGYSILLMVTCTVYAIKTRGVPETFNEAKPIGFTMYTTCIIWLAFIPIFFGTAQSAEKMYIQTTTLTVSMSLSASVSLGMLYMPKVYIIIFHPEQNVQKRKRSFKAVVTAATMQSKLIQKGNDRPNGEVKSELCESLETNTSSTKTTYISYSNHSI

SMILES | z-score
FC(F)(F)c1cccc(-c2nnc3ccc(C(F)(F)F)cn23)c1 | 0.312
Cc1onc(-c2ccccc2)c1C(=O)Nc1sc2c(c1C#N)CCC(C)C2 (centres undefined) | 0.289
COc1ccc(OC)c(NC(=O)CSc2nnc(CNC(=O)c3ccco3)o2)c1 | -0.27
Cc1cc(CC(C)C)n(-c2nc3ccccc3c(=O)n2OCc2ccccc2)n1 | 0.802
Cc1ccc2c(c1)C(c1ccc(F)cc1)N(C(=O)C1CC1)CC(=O)N2 (centres undefined) | 2.06
CCCCn1c(Cc2ccccc2)nnc1SCC(=O)N1CCOCC1 | -0.257
O=c1c2c(-c3cccs3)csc2ncn1-c1ccccc1 | -0.0624
CC1(C)N=C(N)N=C(N)N1c1ccc(F)cc1F | -0.421
Cc1ccc(C(C#N)c2ccc3c(C(F)(F)F)cc(C(F)(F)F)nc3n2)cc1 (centres undefined) | 1.26
O=C(Nc1ccc(F)cc1)NC1CCCCC1 | 0.532
CCC(C)c1ccc(NC(=S)Nc2ccc(OC)c(OC)c2)cc1 (centres undefined) | 5.09 (active)
N#CCSc1nnc2ccc3ccccc3n12 | -0.272
CCOC(=O)c1c(C)[nH]c(=S)c(C#N)c1-c1ccc(OC)cc1 | 0.501
CN(C)CCN1C(=O)c2oc3ccc(F)cc3c(=O)c2C1c1ccncc1 (centres undefined) | -0.265
Cc1ccc2ncccc2c1[N+](=O)[O-] | -0.242
O=C(CCSCCC(=O)NCc1ccc(F)cc1)NCc1ccc(F)cc1 | -0.471
CCn1cc(CNC(=O)/C=C/c2ccc([N+](=O)[O-])cc2)c(C)n1 | -0.204
CC(=O)Nc1nc2c(F)cccc2s1 | 0.033
CC(C)CCNC1=CC(=O)CC(c2ccccc2)C1 (centres undefined) | 2.1
CCOC(=O)CC(=O)CSc1nc2c(cc1C#N)CCCCC2 | 1.09

SMILES | z-score
COC(=O)c1cccc(NC(=S)NCc2ccc(Cl)cc2)c1 | 0.53
O=C(c1cn(-c2ccccc2)nc1-c1cccs1)N(CCO)Cc1ccccc1 | -0.178
COc1ccc2nc(SCc3cnc(C)nc3N)[nH]c2c1 | 0.0366
CN(C)C(=O)CN(c1ccc(F)c(Cl)c1)S(C)(=O)=O | 0.00105
Cc1cc(=O)[nH]c(N/N=C/c2cccs2)n1 | -0.0197
CCc1nnc(NC(=O)CSc2nc(-c3ccccc3)cc(-c3ccc(F)cc3)c2C#N)s1 | -0.163
COC(=O)COc1ccc(Cl)cc1C1Nc2ccccc2C(=O)N1c1ccc(OC)cc1 (centres undefined) | -0.642
O=C(NCC1CCCO1)c1c(O)c2c([nH]c1=O)CCCC2 (centres undefined) | 2.44
C=CCN(CC=C)C(=S)Nc1ccccc1 | -0.0866
N=c1oc2ccccc2cc1-c1nc(-c2ccc(Cl)cc2)cs1 | -0.248
O=C(Cn1cnc2c(nnn2-c2ccc(F)cc2)c1=O)NCc1ccco1 | -0.127
Cc1cc(NC(=O)c2ccoc2C)no1 | -0.105
CS(=O)(=O)c1ccc2nc(NC(=O)Nc3ccc(Cl)c(Cl)c3)sc2c1 | 3.23 (active)
CCOC(=O)CN1NC2(CCC(C(C)(C)C)CC2)NC1=S (centres undefined) | 2.66
Cc1ccc([N+](=O)[O-])cc1N/C=C/C(=O)c1ccco1 | -0.039
CCC(C(=O)OCC(=O)Nc1ccc(Cl)c(S(=O)(=O)N(C)C)c1)c1ccccc1 (centres undefined) | -2.23
O=C(CSc1cccc2cccnc12)OCC(=O)c1ccc(Br)cc1 | -0.113
COc1cccc(C(=O)NC(=S)Nc2ccc(N3CCCC3)cc2)c1 | -0.087
C=CCSc1nc2sc3c(c2c(=O)n1CC)CCc1ccccc1-3 | 2.62
CCn1cnc2cc(NCc3nc4ccccc4n3Cc3ccccc3)ccc21 | -0.34

SMILES | z-score
Cc1ccc(S(=O)(=O)N2CCOCC2)cc1NC(=O)CSc1nnc2cc(C)c3ccccc3n12 | -1.43
O=C(Nc1nc2ccc(S(=O)(=O)N3CCCCC3)cc2s1)C1CCCO1 (centres undefined) | -0.0835
O=C(COc1ccccc1F)N1c2ccccc2CCc2ccccc21 | -0.375
CCCCOc1ccc(-c2nnn(CC(=O)NCc3ccco3)n2)cc1 | 2.02
Cc1oc(/C=N/NC(=O)CN(c2ccccc2Br)S(C)(=O)=O)cc1Br | -0.262
Cc1cccc(Sc2ccc([N+](=O)[O-])cn2)c1 | -1.63
CCOC(=O)CSc1cc(CS(=O)(=O)c2ccccc2)nc(-c2ccccc2)n1 | -0.223
CC1CC(C)CN(c2ncnc3c2cnn3Cc2ccc(Cl)cc2)C1 (centres undefined) | -0.714
Cc1ccc(C)c(NC(=S)NNC(=O)c2csc(C)c2C)c1 | 2.09
Cc1ccc(NC2=C(CC(=O)O)C(c3ccccc3)N(c3ccc(C)cc3)C2=O)cc1 (centres undefined) | -0.426
Cc1c(NCc2cc(Cl)ccc2O)c(=O)n(-c2ccccc2)n1C | -0.0479
Fc1ccccc1/C=N/NC(=S)Nc1ccc(Cl)cc1Cl | 3.47 (active)
COc1cccc(OC)c1OCCCCCc1c(C)n[nH]c1C | -0.231
CCn1c(CNC(=O)c2cccc(C)c2)nnc1SCC(=O)NC1CCCCC1C (centres undefined) | 0.161
Cc1cccnc1NC(=S)NC(=O)/C=C/c1ccco1 | 0.37
Cc1cccc(-n2c(C)nc3sccc3c2=O)c1 | 1.99
Nc1sccc1C(=O)c1ccc(Cl)cc1 | -0.434
Cc1ccc(-n2nnnc2SC(C)C(=O)NCC(=O)Nc2ccc(F)c(F)c2F)c(C)c1 (centres undefined) | -0.287
Cc1ccc(SCCNC(=O)c2ccccc2C)cc1 | -0.0405
